Among all 39,000 compounds or so, about 3,300 (8.5%) were called active. What follows is part of a selection rich in actives, with near analogues and random picks from the rest.
tested on: HepG2; assay: cytotoxicity call (relative viability < 0.9); conditions: 10 µM

Compound	cytotoxicity call
C[C@H](CO)N1C[C@H](C)[C@@H](CN(C)Cc2ccc(-c3ccccc3)cc2)Oc2ccc(NC(=O)Cn3cnnn3)cc2CC1=O	inactive
Oc1ccc(O)cc1	active
Nc1ncnc2c1ncn2[C@@H]1O[C@H](CSCC[C@H](N)C(=O)O)[C@@H](O)[C@H]1O	inactive
C[C@H]1CN([C@@H](C)CO)C(=O)c2cccc(NC(=O)Nc3cccc4ccccc34)c2O[C@H]1CN(C)S(=O)(=O)c1ccc(F)cc1	inactive
O=C(C[C@@H]1CC[C@H](NS(=O)(=O)c2ccccc2F)[C@@H](CO)O1)NCCCN1CCOCC1	inactive
C[C@H](CO)N1C[C@H](C)[C@@H](CN(C)S(=O)(=O)c2ccc(Cl)cc2)OCCCC[C@H](C)Oc2ccc(NC(=O)NC3CCCCC3)cc2C1=O	active
O=C(C[C@H]1C[C@H]2c3cc(NC(=O)Cc4ccncc4)ccc3O[C@H]2[C@@H](CO)O1)NCc1cc(F)ccc1F	inactive
Cc1ccc(S(=O)(=O)Nc2ccc3c(c2)C(=O)N([C@H](C)CO)C[C@@H](C)[C@@H](CN(C)C(=O)c2ccccc2)OCCCC[C@@H](C)O3)cc1	inactive
C=CCOC(=O)O[C@H]1[C@@H](OC)O[C@H](COC(=O)NCCCCCC(=O)NO)[C@H]2OC(=O)[C@@H](Cc3cccc(Br)c3)C/C=C/C[C@H](Cc3ccccc3)C(=O)O[C@H]12	inactive
CC(C)NC(=O)Nc1ccc2c(c1)C(=O)N([C@H](C)CO)C[C@@H](C)[C@H](CN(C)Cc1ccc(Cl)c(Cl)c1)OCCCC[C@@H](C)O2	active
C[C@@H]1CN([C@@H](C)CO)C(=O)c2cc(NC(=O)Nc3ccc(C(F)(F)F)cc3)ccc2O[C@H]1CN(C)Cc1ccc(-c2ccccc2)cc1	active
C[C@H](CO)N1C[C@H](C)[C@@H](CN(C)CC2CCCCC2)OCCCC[C@H](C)Oc2ccc(NC(=O)Cc3ccccc3)cc2C1=O	inactive
COC(=O)C[C@](O)(CCCC(C)(C)O)C(=O)O[C@@H]1C(OC)=C[C@]23CCCN2CCc2cc4c(cc2[C@H]13)OCO4	active
C[C@H]1CN([C@@H](C)CO)C(=O)c2cccc(NC(=O)c3ccc(-c4nccs4)cc3)c2O[C@@H]1CN(C)Cc1ccc2c(c1)OCO2	inactive
CCOC(=O)CC(=O)c1ccn(C)n1	inactive
Nc1c2ccccc2nc2ccccc12	active
C[C@H](O)C#Cc1ccc2c(c1)O[C@@H](CN(C)C)[C@@H](C)CN([C@@H](C)CO)S2(=O)=O	inactive
COc1ccc(C#Cc2ccc3c(c2)O[C@@H](CN(C)C(=O)c2ccccn2)[C@H](C)CN([C@H](C)CO)S3(=O)=O)cc1	inactive
COc1ccc(NC(=O)Nc2cccc3c2O[C@@H](CN(C)C(=O)Nc2cccc4ccccc24)[C@H](C)CN([C@@H](C)CO)C3=O)cc1	inactive
C[C@H]1CCCCO[C@@H](CN(C)Cc2ccncc2)[C@@H](C)CN([C@@H](C)CO)C(=O)c2cc(NC(=O)NC3CCCCC3)ccc2O1	inactive

Compound	cytotoxicity call
C[C@@H]1CN([C@@H](C)CO)C(=O)Cc2cc(NS(=O)(=O)c3cn(C)cn3)ccc2O[C@H]1CN(C)S(=O)(=O)c1ccc(Cl)cc1	inactive
COc1cc(C(=O)NC2CCN(C)CC2)ccc1Nc1ncc2c(n1)N(C1CCC(O)CC1)CCC(=O)N2C (stereo unspecified)	inactive
C[C@@H]1CN([C@H](C)CO)C(=O)Cc2cc(NS(=O)(=O)c3ccc(Cl)cc3)ccc2O[C@H]1CN(C)Cc1ccc(C(F)(F)F)cc1	active
C[C@H]1CN([C@@H](C)CO)C(=O)c2cccc(NC(=O)c3ccc(-c4nccs4)cc3)c2O[C@H]1CN(C)Cc1ccc(C(F)(F)F)cc1	inactive
C[C@@H]1CN([C@H](C)CO)C(=O)Cc2cc(NC(=O)Nc3ccc4c(c3)OCO4)ccc2O[C@H]1CN(C)Cc1ccc(Oc2ccccc2)cc1	inactive
c1coc(CNC[C@H]2Cn3nncc3CO2)c1	inactive
C[C@@H]1CCCCO[C@@H](CN(C)Cc2ccc3c(c2)OCO3)[C@H](C)CN([C@H](C)CO)C(=O)c2cc(NS(=O)(=O)c3cccs3)ccc2O1	inactive
CC(C)NC(=O)N(C)C[C@@H]1Oc2ccc(NS(=O)(=O)c3ccccc3)cc2C(=O)N([C@@H](C)CO)C[C@H]1C	inactive
C[C@@H]1CCCCO[C@@H](CN(C)CC2CCCCC2)[C@@H](C)CN([C@H](C)CO)C(=O)c2cc(NC(=O)c3ccccc3)ccc2O1	active
C[C@@H]1CCCCO[C@H](CN(C)Cc2ccccc2)[C@@H](C)CN([C@@H](C)CO)C(=O)c2cc(NC(=O)c3ccncc3)ccc2O1	inactive
C[C@H]1CN([C@@H](C)CO)C(=O)Cc2cc(NC(=O)Nc3ccc4c(c3)OCO4)ccc2O[C@H]1CN(C)C(=O)Nc1ccc(C(F)(F)F)cc1	active
C[C@@H]1CN([C@H](C)CO)C(=O)Cc2cc(NC(=O)NC3CCCCC3)ccc2O[C@H]1CN(C)Cc1ccc(-c2ccccc2)cc1	active
C[C@@H]1CCCCO[C@H](CN(C)S(C)(=O)=O)[C@H](C)CN([C@@H](C)CO)C(=O)c2cc(N(C)C)ccc2O1	inactive
O=C(C[C@H]1CC[C@H]2[C@@H](COC[C@@H](O)CN2S(=O)(=O)c2ccccc2)O1)NCc1ccc2c(c1)OCO2	inactive
COc1nonc1NC(C)=O	inactive
C[C@@H]1CN([C@H](C)CO)C(=O)Cc2cc(NC(=O)Cn3cnnn3)ccc2O[C@H]1CN(C)Cc1ccc2c(c1)OCO2	inactive
O=C(CCCCCNC(=O)OCCCCO[C@@H]1C[C@H](c2ccc(Br)cc2)C=C(C(=O)N2CCN(Cc3ccccc3)CC2)O1)NO	inactive
CNC(=O)C(=O)NC[C@H]1OCCN1S(=O)(=O)c1ccccc1	inactive
C[C@H]1CN([C@@H](C)CO)C(=O)c2cc(C#Cc3ccccc3F)cnc2O[C@@H]1CN(C)C(=O)Cc1cccnc1	inactive

— the antibiotic and cytotoxicity screens of Wong et al. (2023)
